Measured values: PubChem BioAssay (NCATS)
Results filed as inconclusive are left out. The source made the active and inactive calls. The call rests on the fitted dose curve; in most records, active means well fitted curve in the direction sought with a large enough effect; inconclusive means small, poorly fitted or top-dose-only effect, or another doubt; inactive means no such curve, though single readings can be large; an effect the other way counts as inactive or inconclusive.

Columns and labels:
[1] = qHTS to identify inhibitors of the type 1 interferon - major histocompatibility complex class I in skeletal muscle: primary screen against the NCATS Pharmaceutical Collection (AID 1347407);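 further: luminescence of HiBiT knocked into endogenous HLA-B as interferon-induced MHC class I level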
Summary of the method: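 Compounds […] were added to CRISPR-engineered HLA-B-HiBiT C25cl48 human myoblasts with 4.0 ng/ml IFN-beta. After 24 hrs at 37 C, cells were lysed and HiBiT luminescence measured.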

[2] = target: Protein phosphatase 1D (Homo sapiens) (UniProt O15297); assay: RapidFire Mass Spectrometry qHTS Assay for Modulators of WT P53-Induced Phosphatase 1 (WIP1) (AID 1347424);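 further: amount of dephosphorylated VEPPL-S-QETFS peptide product formed by WIP1; series mostly up to about 63 µM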
Summary of the method: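 Mass-spectrometric measurement of dephosphorylated peptide after a 5 min room-temperature reaction of 10 nM WIP1 with 2 uM phosphopeptide, following 1 h compound preincubation in 30 mM MgCl2 buffer.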

[3] = target: Protein phosphatase 1D (Homo sapiens) (UniProt O15297); assay: Rhodamine-PBP qHTS Assay for Modulators of WT P53-Induced Phosphatase 1 (WIP1) (AID 1347425)
Summary of the method: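 Steps: enzyme with Rh-PBP sensor and compounds, room-temperature incubation of 1 hr, baseline read, addition of VEPPL-pS-QETFS (10 uM final), kinetic fluorescence reads at 525/598 nm. Activity equals final minus baseline signal.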

[4] = Primary qHTS for inhibitors of La Crosse Virus (LACV) - induced cell death in SH-SY5Y cells (AID 1508616);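 further: top concentration of the series differs between compounds; higher means more rescue of cells from virus-induced death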
Summary of the method: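 SH-SY5Y, 6000 cells/well; cpd via pin tool in DMSO; LACV 0.01 MOI; 6 d 37C 5% CO2; ATPLite, 5 min RT; luminescence normalized to ±virus DMSO controls.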

[5] = target: Calcium and integrin-binding protein 1 (Homo sapiens) (UniProt Q99828); assay: Primary qHTS for Identification of Calcium Integrin Binding Protein 1 (CIB1) Competitor (AID 1508620);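 further: GST tagged CIB1 binding a fluorescein labelled alphaIIb integrin peptide tracer; top concentration of the series differs between compounds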
Summary of the method: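 Fluorescence polarization competition: CIB1-GST (1 uM final) preincubated with compound 15 min at room temperature, then FITC-labeled alphaIIb peptide (100 nM final) added for another 15 min. Polarization read at Ex 480/Em 540.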

Measured: Potency

Chain of Calcium and integrin-binding protein 1 (Homo sapiens) (Q99828 whole entry, looked up): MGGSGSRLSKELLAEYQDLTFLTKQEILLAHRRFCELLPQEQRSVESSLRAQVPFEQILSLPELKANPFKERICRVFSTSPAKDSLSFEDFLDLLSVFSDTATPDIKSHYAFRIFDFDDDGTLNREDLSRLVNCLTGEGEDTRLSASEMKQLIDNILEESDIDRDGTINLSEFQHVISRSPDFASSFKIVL
Chain of Protein phosphatase 1D (Homo sapiens) (O15297 whole entry, looked up): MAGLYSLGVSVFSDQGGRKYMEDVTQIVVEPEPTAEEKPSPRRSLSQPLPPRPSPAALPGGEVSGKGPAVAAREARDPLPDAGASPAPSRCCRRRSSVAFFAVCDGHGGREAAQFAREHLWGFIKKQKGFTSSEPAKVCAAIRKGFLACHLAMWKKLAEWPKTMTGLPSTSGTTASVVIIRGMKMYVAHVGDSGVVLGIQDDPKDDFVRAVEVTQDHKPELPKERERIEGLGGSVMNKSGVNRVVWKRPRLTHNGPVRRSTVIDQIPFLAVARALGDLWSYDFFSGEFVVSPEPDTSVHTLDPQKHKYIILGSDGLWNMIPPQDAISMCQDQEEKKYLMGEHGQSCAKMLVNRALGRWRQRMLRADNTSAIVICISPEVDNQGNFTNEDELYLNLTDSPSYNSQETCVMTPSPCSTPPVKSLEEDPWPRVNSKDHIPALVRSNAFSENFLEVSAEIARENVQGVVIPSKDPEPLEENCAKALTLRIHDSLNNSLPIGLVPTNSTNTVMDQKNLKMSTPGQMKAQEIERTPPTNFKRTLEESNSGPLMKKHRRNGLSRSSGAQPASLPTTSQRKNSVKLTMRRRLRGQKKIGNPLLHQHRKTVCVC

CC(=O)N[C@@H](CCC(N)=O)C(=O)O
inactive: all assays above

CO/N=C(/C(=O)N[C@@H]1C(=O)N2C(C(=O)OCOC(=O)C(C)(C)C)=C(C)CS[C@H]12)c1csc(N)n1
inactive: all assays above

C[C@H]1NCc2cc(-c3ccc4c(=O)c(C(=O)O)cn(C5CC5)c4c3OC(F)F)ccc21
inactive: all assays above

CC(C)=CCC/C(C)=C/CC/C(C)=C/CCC(=O)OC/C=C(\C)CCC=C(C)C
inactive: all assays above

Cc1cccc(OCC(O)CNC(C)(C)C)c1C (stereo not given)
inactive: all assays above

COC(=O)c1ccc(NC(C)=O)cc1OC
inactive: all assays above

CC(C)C[C@H](NC(=O)CNC(=O)[C@H](Cc1ccc(O)cc1)NC(=O)[C@H](CO)NC(=O)[C@H](Cc1c[nH]c2ccccc12)NC(=O)[C@H](Cc1cnc[nH]1)NC(=O)[C@@H]1CCC(=O)N1)C(=O)N[C@@H](CCCN=C(N)N)C(=O)N1CCC[C@H]1C(=O)NCC(N)=O (stereo in doubt)
inactive: all assays above

Fc1ccc(C(c2ccc(F)cc2)N2CCNCC2)cc1
inactive: all assays above

Cc1sccc1Br
inactive: all assays above

O=C(O)[C@@H](O)[C@H](O)[C@H](O)[C@@H](O)C(=O)O
inactive: all assays above

C/C(=C1\CCOC(=O)S1)N(C=O)Cc1cnc(C)nc1N
inactive: all assays above

COC(=O)c1cc(Cl)ccc1OC
inactive: all assays above

O=C(Oc1ccccc1)c1ccccc1O
inactive: all assays above

O=C(O)CCCC[C@@H]1SC[C@@H]2NC(=O)N[C@@H]21
inactive: all assays above

CN(C)CCOC1=Cc2ccccc2Sc2ccc(Cl)cc21
inactive: all assays above

Brc1ccccc1-c1ccccc1
inactive: all assays above

CCOc1ncc(F)c(=O)[nH]1
inactive: all assays above

CCn1ccc(NS(=O)(=O)c2ccc(N)cc2)nc1=O
inactive: all assays above

O=C1c2ccccc2CCc2ccccc21
inactive: all assays above

Cn1cc(S(C)=O)c(=O)c2ccc(F)cc21 (stereo not given)
inactive: all assays above

Cc1ccc(/C=N/n2c(-c3ccccc3)csc2=S)cc1
inactive: all assays above

CC(NC(CCc1ccccc1)C(=O)O)C(=O)N1C(=O)N(C)CC1C(=O)O (stereo not given)
inactive: all assays above

CCCc1ncc(C(=O)O)s1
inactive: all assays above

CC(CC1c2ccccc2CCc2ccccc21)CN(C)C (stereo not given)
inactive: all assays above

Cc1cccc(C)c1NC(=O)c1ccc(N)cc1
inactive: all assays above

CCN1CCCC1CN (stereo not given)
inactive: all assays above

O=P(O)(O)OCC(O)CO (stereo not given)
inactive: all assays above

Cc1ccc(-c2ccccc2C#N)cc1
inactive: all assays above

OC(CCCN1CCCCC1)(c1ccccc1)c1ccccc1
inactive: all assays above

CC(=O)Nc1ccc(S(=O)(=O)Nc2cc(C)on2)cc1
inactive: all assays above

Cn1c(=O)c2c(ncn2CC(=O)O)n(C)c1=O
inactive: all assays above

CCC(CN)=C(c1ccccc1)c1ccccc1
inactive: all assays above

COc1ccccc1OCC1CNC(=O)O1 (stereo not given)
inactive: all assays above

c1ccc2c(c1)CCc1ccccc1N2
inactive: all assays above

Nc1nc2ccccc2n1Cc1ccc(F)cc1
inactive: all assays above

Cc1cc(O)c(C)c(C)c1O
inactive: all assays above

COc1cc(S(N)(=O)=O)cc(C(=O)O)c1OC
inactive: all assays above
